# Assay outcomes as filed in PubChem.
# Hits are enriched below; roughly 3.3% of the tested compounds scored in any of these assays.
# AmpC inh no detg: blocks E. coli AmpC beta-lactamase in detergent-free assay; AID 485341; P00811; 330,000 compounds, 0.52% hits; AmpC nitrocefin hydrolysis, absorbance 480 nm, 0.0001% Triton; Potency, µM (highest dose often 57.1 µM), most hits filed as inhibitors; further: nearly all actives have a fitted effect of over 20% in size
# Target sequence (P00811 whole entry, looked up): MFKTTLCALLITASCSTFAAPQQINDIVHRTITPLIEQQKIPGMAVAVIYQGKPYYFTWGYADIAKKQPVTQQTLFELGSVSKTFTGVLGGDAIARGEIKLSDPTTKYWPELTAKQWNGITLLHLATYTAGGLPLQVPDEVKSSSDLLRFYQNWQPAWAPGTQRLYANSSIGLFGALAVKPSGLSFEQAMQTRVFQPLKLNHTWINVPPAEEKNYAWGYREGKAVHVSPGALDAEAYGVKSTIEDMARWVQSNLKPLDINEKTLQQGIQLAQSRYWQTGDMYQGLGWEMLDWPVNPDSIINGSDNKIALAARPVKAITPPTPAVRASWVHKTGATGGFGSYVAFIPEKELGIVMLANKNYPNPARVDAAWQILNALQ
#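 AmpC (5.3 nM in the dispensed reagent) in 20 mM phosphate pH 7.0 with 0.01% (detergent screen) or 0.0001% Triton X-100 was preincubated with compounds for 15 min at room temperature. Nitrocefin was then added from an 800 uM solution, and hydrolysis was followed at 480 nm.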
# AmpC detergent: inhibitors of E. coli AmpC beta-lactamase with detergent; P00811; AmpC hydrolysis of nitrocefin, absorbance 480 nm, 0.01% Triton; Potency, µM (series often up to 114 µM), most hits filed as inhibitors; 370,000 compounds, 0.041% hits; further: nearly all actives have a fitted effect of over 25% in size
#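 20 mM phosphate pH 7.0 + 0.01% (detergent screen) or 0.0001% Triton X-100; 5.3 nM AmpC reagent; cpd preinc 15 min RT; nitrocefin (800 uM stock) to start; A480 q20 s × 4 min; Activity was normalised to no-enzyme and no-compound control wells.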
# Sm TGR inh: S. mansoni TGR enzyme inhibition. purified TGR, DTNB reduction, TNB absorbance 405 nm. Potency, µM (titrated, usually from 114 µM), actives largely listed as inhibitors. 360,000 compounds, 3% hits; further: nearly all actives have a fitted effect of over 60% in size
#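 Kinetic colorimetric format: TGR-catalysed, NADPH-driven DTNB reduction monitored via TNB absorbance. Enzyme dispensed at 20 nM; compound exposure 15 min at room temperature before reaction start.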
# Numbers stand for hits; - = inactive; ? = inconclusive; . = not tested or not shown; [ ] = remark or other dose. The call rests on the fitted dose curve; in most records, active means well fitted curve in the direction sought with a large enough effect; inconclusive means small, poorly fitted or top-dose-only effect, or another doubt; inactive means no such curve, though single readings can be large; an effect the other way counts as inactive or inconclusive.
SMILES,AmpC inh no detg,AmpC detergent,Sm TGR inh
CCn1ncc(Br)c1C(=O)Nc1c(C)nn(Cc2c(F)c(F)c(F)c(F)c2F)c1C,-,?,-
COc1ccccc1C1CC(c2ccco2)=NN1S(C)(=O)=O (stereo not given),-,-,?
O=C(Cc1ccsc1)Nc1ccccc1F,-,-,-
CC1CN(C(=O)c2ccc(COc3ccc(C(C)C)cc3)o2)CC(C)O1 (stereo not given),-,-,40µM
CCNC(=S)NNc1ccccc1,-,-,14.1µM
CC1=C(C(=O)NCc2ccccn2)C2(CCC(C)CC2)OC1=O (stereo not given),2.8µM,?,-
O=C(CSc1nnc(C2CC2)n1Cc1ccco1)NCC(F)(F)F,-,-,35µM
C=C(C)Cn1c(SCC(=O)Nc2cc(C)ccc2C)nc2sc3c(c2c1=O)CCCC3,.,-,-
CCc1ccc(N=c2c([N+](=O)[O-])nn(-c3ccc4c(c3)OCCO4)n2O)cc1,-,-,10µM
COc1cccc(NC(=O)c2nc3nc(C)cc(C(F)F)n3n2)c1,45µM,-,-
COc1ccc(C(=O)NC2CCCc3ccccc32)cc1[N+](=O)[O-] (stereo not given),-,-,-
Nc1c(Cl)cnc(C(Cl)(Cl)Cl)c1Cl,-,-,?
COc1ccnc(CSC(N)=Nc2ccc(F)cc2)c1,-,-,45µM
CCOC(=O)c1sc(NC(=O)CSc2nnc(-c3ccco3)n2CC)c(C(=O)OCC)c1C,?,-,20µM
CCc1cccc(NC(=O)NC(=O)Cn2nnc(C(=O)OC)c2C(=O)OC)c1,-,-,-
CCN(CC)CCNC(=S)Nc1ccc2nc(N3CCCC3)cc(C)c2c1,-,-,-
O=C(Nc1nc2n(n1)C(c1ccc(F)cc1)C=C(c1ccc(Cl)cc1)N2)c1ccco1 (stereo not given),.,-,-
CCOc1cc(NC(=S)NCCc2ccccc2)c(OCC)cc1NC(C)=O,-,-,-
CC1CCC2(CC1)NC(=O)N(CC(=O)Nc1cccc(C#N)c1)C2=O (stereo not given),-,-,-
C(=C\c1ccco1)/c1ccc2ccccc2n1,-,-,7.94µM
COc1ccccc1NC(=O)C1=C(C)Nc2nc(SCc3ccccc3Cl)nn2C1c1cccnc1 (stereo not given),.,-,-
Cc1ccc(/C=C2/NC(=O)N(Cc3ccccc3)C2=O)o1,-,-,22µM
CSCCC(NS(=O)(=O)c1ccc2c(c1)oc(=O)n2C)C(=O)NCc1ccc(Cl)cc1 (stereo not given),.,-,-
COc1ccc(C(=O)NCC(c2ccco2)S(=O)(=O)c2cccs2)cc1 (stereo not given),.,-,8.91µM
CC12CCC(=O)N1C(C(=O)NNC(=O)c1ccccc1Cl)CS2 (stereo not given),-,-,-
SMILES,AmpC inh no detg,AmpC detergent,Sm TGR inh
CCC(C)c1ccccc1NC(=O)C(C)NCCN(C)C (stereo not given),-,-,40µM
Cc1ccc(Cl)cc1N1CCN(c2ncnc3c2nc2n3CCCC2)CC1,.,-,-
COc1ccc(C(=O)Nc2ccc3c(c2)OCCO3)cc1,-,-,-
CN(C)CCCNc1oc(/C=C/c2ccc(F)cc2)nc1C#N,.,-,-
O=S(=O)(c1ccc2c(c1)CCN2)N1CCCCCC1,.,-,-
CCn1cc(C(=O)NC(C)C23CC4CC(CC(C4)C2)C3)cn1 (stereo not given),-,-,-
CCC(C)(C)NC(=O)C(c1ccc(OC)cc1)N(C(=O)CCC(=O)Nc1cc(C)on1)c1ccc2c(c1)OCO2 (stereo not given),-,-,-
C/C(CC(=O)Nc1ccc(F)cc1)=N\NC(=O)COc1ccccc1,-,?,-
COc1cc(NS(=O)(=O)c2ccc3c(c2)CC(=O)N3)cc(OC)c1OC,.,-,-
Cc1ccc(C)c(N2CCN(CCCNC(=O)Cn3cccc3C(=O)c3ccccc3)CC2)c1,-,?,-
O=S(=O)(Nc1cc(Sc2ncn[nH]2)c(O)c2ccccc12)c1ccccc1,-,-,0.89µM
Cc1ccc(S(=O)(=O)c2c(N)n(Cc3ccco3)c3nc4ccccc4nc23)cc1,-,?,?
O=C(O)CC/C(=N\Nc1ccc([N+](=O)[O-])cc1S(=O)(=O)N1CCOCC1)c1cccs1,-,-,40µM
COCCNC(=O)C(OC(=O)c1ccco1)c1ccccc1F (stereo not given),-,-,-
CCOC(=O)CCc1c(C)nc(-n2[nH]c(C)c(CCO)c2=O)[nH]c1=O,-,-,16µM
CCC1(CC)NC(=O)N(CC(=O)Nc2sc3c(c2C(N)=O)CCC3)C1=O,-,-,45µM
Cc1ccc(NC(=O)c2nc(S(=O)(=O)Cc3ccccc3)ncc2Cl)cc1,-,-,3.2µM
Cc1ccc(OCCC(=O)OCC(=O)c2ccc3c(c2)NC(=O)CO3)cc1,-,?,-
CCN(C(=O)CSc1nnc(-c2ccc(OC)cc2)n1C(C)C)C1CCS(=O)(=O)C1 (stereo not given),-,.,.
CCOC(=O)c1c(NC(=O)CSc2nnc(-c3ccccc3)n2CC)sc(C(C)=O)c1C,-,-,-
CCN(CC)c1ccc(C=C2C(=O)NC(=S)NC2=O)cc1,-,-,16µM
CCN(CC)c1ccc(N=Cc2c(O)n(Cc3ccco3)c(=O)[nH]c2=O)cc1,-,-,-
CCCOc1ccc(C(C)(O)CN2CCOCC2)cc1 (stereo not given),-,-,-
CN(CC(=O)Nc1ccccc1C(F)(F)F)C(=O)Cc1ccc(S(=O)(=O)N2CCOCC2)s1,-,-,-
COc1ccccc1OCc1nc(C#N)c(NCc2ccc(C)cc2)o1,.,-,-
SMILES,AmpC inh no detg,AmpC detergent,Sm TGR inh
Clc1cccc(-n2ncc3c(NC4CCCCC4)ncnc32)c1,.,-,-
COc1ccc(OCCNc2c([N+](=O)[O-])c(=O)oc3ccccc23)cc1,28µM,?,-
COc1cc(/C=C2\C(=O)NC(=O)N(c3ccccc3)C2=O)cc(OC)c1O,-,-,-
Cn1ccnc1C(O)c1cc(C(C)(C)C)c(O)c(C(C)(C)C)c1 (stereo not given),-,-,18µM
COc1ccc(CCNc2oc(COc3ccccc3F)nc2C#N)cc1OC,-,-,?
O=C(CCC(=O)c1cccs1)NNC(=O)c1ccccc1O,-,-,11µM
O=C(Nc1nc2n(n1)C(c1ccc(Cl)cc1)CC(c1ccc(Cl)cc1)N2)c1ccco1 (stereo not given),-,-,-
Cc1nc2ccc(Cc3ccc4nc(C)[nH]c4c3)cc2[nH]1,-,-,-
COc1ccc(-c2nc3sc(CCNC(=O)c4ccc(Br)o4)c(C)n3n2)cc1,.,-,-
CC(C)c1ccc2oc(-c3cc(NC(=O)c4cccnc4)ccc3Cl)nc2c1,.,-,-
CC(c1ccccc1)n1c(-c2ccc(Cl)cc2)n[nH]c1=S (stereo not given),?,-,-
O=C(O)/C=C\C(=O)Nc1ccccc1C#Cc1ccc(Br)cc1,-,-,44.7µM
CCn1c(SCC(=O)Nc2oc(C)c3c(C)n[nH]c(=O)c23)nc2sc(C)c(C)c2c1=O,-,-,-
CC1=Nc2ccccc2N=C(NC(=O)c2ccccc2)C1c1ccc(Cl)cc1 (stereo not given),-,-,-
Cn1cc(Br)c(NC(=O)/C=C/C(=O)O)n1,-,-,0.631µM
CC(=O)NC1C(OCc2ccccc2)OC2COC(c3ccccc3)OC2C1OCC(=O)O (stereo not given),-,-,-
COc1ccc(C(=O)CSc2nc3[nH]ncc3c(=O)[nH]2)cc1,-,-,-
C=CCN(C(=O)c1ccccn1)C(C(=O)NCc1ccccc1)c1ccccc1F (stereo not given),-,-,-
COc1ccc(N2C(=O)CC(c3ccccc3)CC2=O)cc1,-,-,-
